Measured values: PubChem BioAssay AID1159580 (chemical genetic matrix, 2015)
The campaign covered roughly 5,500 compounds. About 2,000 (36%) were called active. Another 18% or so got no clear call; they are omitted. Cut-off read from the data, not from the text of the source: active = normalized growth mostly below about 0.91 (no sharp cut-off); inconclusive = no clear call, values can overlap the other calls; inactive = mostly above about 0.92. The list shows a part of the results.

Assay: chemical genetic growth profiling, strain panel (AID 1159580);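 note: tested at 20 µM; growth read once vehicle control cultures reached saturation at 30 °C; 1 = growth at the plate median or of vehicle wells; lower values mean less growth of the strain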
Details: growth OD
[1] = S. cerevisiae deletion strains, locus YMR307W, strain GAS1, hits give low values
[2] = S. cerevisiae deletion strains, locus YJL095W, strain BCK1, hits give low values

Measured: normalized growth

NC/C=C\C(=O)O
inactive: S. cerevisiae deletion strains, locus YAL013W, strain DEP1, hits give low values 1 | S. cerevisiae deletion strains, locus YAL040C, strain CLN3, hits give low values 0.994 | S. cerevisiae deletion strains, locus YER002W, strain NOP16, hits give low values 1.01 | S. cerevisiae deletion strains, locus YGR229C, strain SMI1, hits give low values 1.02 | [1] 1 | S. cerevisiae deletion strains, locus YNL175C, strain NOP13, hits give low values 1 | S. cerevisiae deletion strains, locus YNL197C, strain WHI3, hits give low values 0.985 | S. cerevisiae deletion strains, locus YNL224C, strain SQS1, hits give low values 0.993 | S. cerevisiae deletion strains, locus YOR083W, strain WHI5 (second series), hits give low values 1.02

CCC(C)c1cnc(CC(C)C)c(=O)n1O (centres undefined)
inactive: S. cerevisiae deletion strains, locus YBR021W, strain FUR4, hits give low values 1.01 | S. cerevisiae deletion strains, locus YBR229C, strain ROT2, hits give low values 1.01 | S. cerevisiae deletion strains, locus YCL029C, strain bik1, hits give low values 1.02 | S. cerevisiae deletion strains, locus YDL074C, strain BRE1, hits give low values 0.876 | S. cerevisiae deletion strains, locus YDL101C, strain DUN1, hits give low values 1.02 | S. cerevisiae deletion strains, locus YDL134C, strain PPH21, hits give low values 1.04 | S. cerevisiae deletion strains, locus YDL192W, strain arf1, hits give low values 0.933 | S. cerevisiae deletion strains, locus YDR101C, strain arx1, hits give low values 0.993 | S. cerevisiae deletion strains, locus YDR318W, strain mcm21, hits give low values 1.03 | S. cerevisiae deletion strains, locus YDR388W, hits give low values 1.02 | S. cerevisiae deletion strains, locus YDR502C, strain sam2, hits give low values 0.967 | S. cerevisiae deletion strains, locus YER110C, hits give low values 1.02 | S. cerevisiae deletion strains, locus YER155C, strain BEM2, hits give low values 1.01 | S. cerevisiae deletion strains, locus YER167W, strain BCK2, hits give low values 0.998 | S. cerevisiae deletion strains, locus YGL086W, strain mad1, hits give low values 0.946 | S. cerevisiae deletion strains, locus YGL248W, strain PDE1, hits give low values 1.04 | S. cerevisiae deletion strains, locus YGR078C, strain PAC10, hits give low values 0.905 | S. cerevisiae deletion strains, locus YGR135W, strain pre9, hits give low values 0.977 | S. cerevisiae deletion strains, locus YGR252W, strain gcn5, hits give low values 1.1 | S. cerevisiae deletion strains, locus YHR079C, strain IRE1 (second series), hits give low values 1.02 | S. cerevisiae deletion strains, locus YHR094C, strain hxt1, hits give low values 1.01 | S. cerevisiae deletion strains, locus YHR200W, strain rpn10, hits give low values 0.961 | S. cerevisiae deletion strains, locus YIL066C, strain RNR3, hits give low values 0.994 | S. cerevisiae deletion strains, locus YIL073C, strain SPO22, hits give low values 1.18 | S. cerevisiae deletion strains, locus YIR030C, strain dcg1, hits give low values 1.01 | [2] 0.981 | S. cerevisiae deletion strains, locus YJL134W, strain LCB3, hits give low values 0.993 | S. cerevisiae deletion strains, locus YJL168C, strain set2, hits give low values 1.02 | S. cerevisiae deletion strains, locus YJL187C, strain SWE1 (second series), hits give low values 1.01 | S. cerevisiae deletion strains, locus YKL009W, strain mrt4, hits give low values 0.936 | S. cerevisiae deletion strains, locus YKR001C, strain vps1, hits give low values 0.963 | S. cerevisiae deletion strains, locus YLR039C, strain RIC1, hits give low values 0.771 | S. cerevisiae deletion strains, locus YLR058C, strain SHM2, hits give low values 1.02 | S. cerevisiae deletion strains, locus YLR102C, strain apc9, hits give low values 1.02 | S. cerevisiae deletion strains, locus YLR262C, strain YPT6, hits give low values 0.806 | S. cerevisiae deletion strains, locus YLR268W, strain sec22, hits give low values 1.01 | S. cerevisiae deletion strains, locus YLR371W, strain rom2, hits give low values 1.04 | S. cerevisiae deletion strains, locus YLR418C, strain cdc73, hits give low values 0.991 | S. cerevisiae deletion strains, locus YML016C, strain PPZ1, hits give low values 1.01 | S. cerevisiae deletion strains, locus YML032C, strain rad52, hits give low values 1.01 | S. cerevisiae deletion strains, locus YML124C, strain tub3, hits give low values 1.02 | S. cerevisiae deletion strains, locus YMR078C, strain ctf18, hits give low values 1.01 | S. cerevisiae deletion strains, locus YMR223W, strain ubp8, hits give low values 1.01 | S. cerevisiae deletion strains, locus YNL067W, strain RPL9B, hits give low values 0.955 | S. cerevisiae deletion strains, locus YNL153C, strain GIM3, hits give low values 0.881 | S. cerevisiae deletion strains, locus YNL233W, strain BNI4, hits give low values 0.969 | S. cerevisiae deletion strains, locus YNL250W, strain rad50, hits give low values 0.906 | S. cerevisiae deletion strains, locus YNL307C, strain MCK1, hits give low values 1.02 | S. cerevisiae deletion strains, locus YNR052C, strain pop2, hits give low values 1.03 | S. cerevisiae deletion strains, locus YOL006C, strain TOP1, hits give low values 1.21 | S. cerevisiae deletion strains, locus YOL012C, strain htz1 0.477 | S. cerevisiae deletion strains, locus YOL147C, strain pex11, hits give low values 1 | S. cerevisiae deletion strains, locus YOR061W, strain CKA2, hits give low values 0.997 | S. cerevisiae deletion strains, locus YOR069W, strain VPS5, hits give low values 0.998 | S. cerevisiae deletion strains, locus YOR136W, strain idh2, hits give low values 1.03 | S. cerevisiae deletion strains, locus YOR144C, strain elg1, hits give low values 1.01 | S. cerevisiae deletion strains, locus YOR184W, strain ser1, hits give low values 0.957 | S. cerevisiae deletion strains, locus YOR316C, strain cot1, hits give low values 1.03 | S. cerevisiae deletion strains, locus YPR119W, strain clb2, hits give low values 1.01 | S. cerevisiae deletion strains, locus YPR163C, strain tif3, hits give low values 1.02 | S. cerevisiae deletion strains, locus YPR167C, strain met16, hits give low values 1.01 | S. cerevisiae deletion strains, strain wtn01, hits give low values 0.902
active: S. cerevisiae deletion strains, locus YDL035C, strain GPR1, hits give low values 0.818 | S. cerevisiae deletion strains, locus YDL185W, strain tfp1, hits give low values 0.231 | S. cerevisiae deletion strains, locus YDR162C, strain NBP2, hits give low values 0.545 | S. cerevisiae deletion strains, locus YEL061C, strain CIN8, hits give low values 0.846 | S. cerevisiae deletion strains, locus YGL078C, strain dbp3, hits give low values 0.87 | S. cerevisiae deletion strains, locus YHR129C, strain ARP1, hits give low values 0.894 | S. cerevisiae deletion strains, locus YIL125W, strain kgd1, hits give low values 0.815 | S. cerevisiae deletion strains, locus YJR043C, strain POL32, hits give low values 0.645 | S. cerevisiae deletion strains, locus YJR075W, strain HOC1, hits give low values 0.837 | S. cerevisiae deletion strains, locus YKL068W, hits give low values 0.864 | S. cerevisiae deletion strains, locus YKL085W, strain MDH1 (second series), hits give low values 0.771 | S. cerevisiae deletion strains, locus YKL085W, strain MDH1, hits give low values 0.771 | [1] 0.534 | S. cerevisiae deletion strains, locus YNL271C, strain bni1, hits give low values 0.78 | S. cerevisiae deletion strains, locus YNL298W, strain CLA4, hits give low values 0.708 | S. cerevisiae deletion strains, locus YNL322C, strain KRE1, hits give low values 0.579 | S. cerevisiae deletion strains, locus YPL055C, strain LGE1, hits give low values 0.548 | S. cerevisiae deletion strains, locus YPL241C, strain CIN2, hits give low values 0.717 | S. cerevisiae deletion strains, locus YPR141C, strain kar3, hits give low values 0.844 | S. cerevisiae strains, strain wild type, hits give low values 0.275

CC(C)c1c(CN(C)C(C)Cc2ccccc2)n(C)n(-c2ccccc2)c1=O (centres undefined)
inactive: S. cerevisiae deletion strains, locus YHR030C, strain SLT2, hits give low values 0.997 | S. cerevisiae deletion strains, locus YHR079C, strain IRE1, hits give low values 1.01 | [2] 0.992 | S. cerevisiae deletion strains, locus YJR066W, strain TOR1, hits give low values 0.938 | S. cerevisiae deletion strains, locus YLR113W, strain HOG1, hits give low values 1.01 | S. cerevisiae deletion strains, locus YNL183C, strain NPR1, hits give low values 0.935 | S. cerevisiae deletion strains, locus YOR231W, strain MKK1, hits give low values 1 | S. cerevisiae deletion strains, locus YPL256C, strain CLN2, hits give low values 0.971
